In the library only some 11% were active in any assay of this set; here they are far more common.
ALOX15 inhib = qHTS Assay for Inhibitors of 15-hLO (15-human lipoxygenase) | Potency, µM (titrated, usually from 57.1 µM), for the others: at the highest dose activity change, negative = inhibition, actives largely listed as inhibitors | actives 1.4% (n = 74,000) | purified 15hLO-1, xylenol orange hydroperoxide absorbance | Polyunsaturated fatty acid lipoxygenase ALOX15 (Homo sapiens), P16050; further: nearly all actives have a fitted effect of over 55% in size
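Purified human 15hLO-1 (40 nM final) in 25 mM Hepes pH 7.5, 0.01% Triton X-100 was preincubated with compound 15 min at room temperature, then reacted 6 min with 50 uM arachidonic acid; hydroperoxide detected by Fe-XO, 573/405 nm absorbance ratio.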
FLuc inh = qHTS Assay for Inhibitors of Firefly Luciferase. Luciferin 4-monooxygenase (Photinus pyralis), P08659. actives 2.2% (n = 72,000). Potency, µM (titrated, usually from 57.1 µM), for inactives: top-dose activity change, negative = inhibition, usual class: inhibitors. purified firefly luciferase, luminescence, 8 min. AID 411, 2009; further: nearly all actives have a fitted effect of over 40% in size
Target sequence (P08659 whole entry, looked up): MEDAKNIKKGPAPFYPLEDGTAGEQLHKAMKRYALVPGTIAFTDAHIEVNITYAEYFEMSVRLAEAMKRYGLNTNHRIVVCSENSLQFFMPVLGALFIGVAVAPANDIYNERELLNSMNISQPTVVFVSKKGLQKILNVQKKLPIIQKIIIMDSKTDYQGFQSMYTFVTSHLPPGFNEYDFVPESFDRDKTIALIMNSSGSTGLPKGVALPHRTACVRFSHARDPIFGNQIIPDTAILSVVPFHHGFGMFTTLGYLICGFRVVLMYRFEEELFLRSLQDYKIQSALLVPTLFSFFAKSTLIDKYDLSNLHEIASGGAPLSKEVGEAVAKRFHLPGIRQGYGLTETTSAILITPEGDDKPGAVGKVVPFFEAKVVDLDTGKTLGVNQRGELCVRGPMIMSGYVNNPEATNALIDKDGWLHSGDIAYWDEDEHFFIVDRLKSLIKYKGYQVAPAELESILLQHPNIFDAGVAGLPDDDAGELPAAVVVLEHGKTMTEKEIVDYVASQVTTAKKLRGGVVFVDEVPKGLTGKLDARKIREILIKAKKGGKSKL
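Firefly luciferase (PKLight detection mix) with 10 uM ATP in pH 7.2 imidazole buffer (KCl, MgCl2, Tween 20, BSA). Compounds tested across a concentration series (qHTS). Luminescence read after 8 min at ambient temperature.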
Bst PK mod = Pyruvate Kinase. actives 1.2% (n = 51,000). purified pyruvate kinase, luminescence ATP production; ribose 5-phosphate activator present at AC10. Potency, µM; in the data active means potency below about 11 µM; inconclusive means mostly about 12 µM to 25 µM;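 the screen sought inhibitors and activators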;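 further: scaled between full activation by ribose 5 phosphate and full inhibition by luteolin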
HADH2 inh = qHTS Assay for Inhibitors of HADH2 (Hydroxyacyl-Coenzyme A Dehydrogenase, Type II). 3-hydroxyacyl-CoA dehydrogenase type-2 (Homo sapiens), Q99714. recombinant HADH2, NADH fluorescence, beta-hydroxybutyryl-CoA. Potency, µM (doses to about 57.1 µM), for the others: at the top dose activity change, negative = inhibition, hits mostly inhibitors. actives 3.4% (n = 73,000). AID 886, 2007; further: nearly all actives have a fitted effect of over 60% in size
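20 nM HADH2 + cpd, 15 min RT; add 1 mM NAD+/90 uM beta-hydroxybutyryl-CoA; kinetic fluorescence 360/450 nm, 4 min. Tris-HCl pH 9.0, 0.01% Tween-20.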
HSD17B inh = qHTS Assay for Inhibitors of HSD17B4, hydroxysteroid (17-beta) dehydrogenase 4; 3-hydroxyacyl-CoA dehydrogenase type-2 (Homo sapiens), Q99714; recombinant HSD17B10, NADH fluorescence kinetic; Potency, µM (highest dose often 57.1 µM), without a hit: at the highest dose activity change, negative = inhibition, most hits filed as inhibitors; actives 7.6% (n = 75,000);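 further: the protocol describes HADH2 (HSD17B10) and not the HSD17B4 of the title; nearly all actives have a fitted effect of over 70% in size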
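20 nM HADH2, pH 9.0 Tris/Tween; cpd preinc 15 min RT; start w/ 1 mM NAD+ + 90 uM b-hydroxybutyryl-CoA; kinetic fluor ex360/em450 q30s x 4 min; delta last-first.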
ERK AVP block = qHTS Assay for Inhibitors of the ERK Signaling Pathway using a Homogeneous Screening Assay; HEK293-V1b, vasopressin-stimulated pERK AlphaScreen; Potency, µM (series often up to 57.5 µM), inactives show top-dose activity, negative = inhibition, most hits filed as inhibitors; actives 0.99% (n = 72,000); AID 995, 2007; further: nearly all actives have a fitted effect of over 55% in size
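HEK293 cells stably expressing V1b receptor, preincubated 30 min at 37 °C with compound, then stimulated 5 min with 25 nM vasopressin. Phospho-ERK by AlphaScreen SureFire after 5 h RT; normalized to DMSO and vasopressin; AC50 by Hill fit.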
Active calls of the source: *; i = inactive; ? = inconclusive; nt = no result given; [ ] = another dose, or the depositor's remark. Unless noted, the call rests on the fitted dose curve; in most records, active means well fitted curve in the direction sought with a large enough effect; inconclusive means small, poorly fitted or top-dose-only effect, or another doubt; inactive means no such curve, though single readings can be large; an effect the other way counts as inactive or inconclusive. Unless noted, on the % scale 0 is the no-effect control and ±100 the full control effect; potency means the concentration at half of the fitted maximal effect.

SMILES	ALOX15 inhib	FLuc inh	Bst PK mod	HADH2 inh	HSD17B inh	ERK AVP block
O=c1cc(-c2ccccc2)c2c([nH]1)CCCC2	-12%	5%	>57	-5%	-2%	-22%
CN(C)C(=O)C1CCN(Cc2c[nH]c3ccccc23)CC1	-12%[11.4 µM]	6%[11.4 µM]	nt	-6%[11.4 µM]	6%[11.4 µM]	-19%[11.5 µM]
Cc1ccsc1C(=O)OCC(=O)N1CCOCC1	0%	4%	>57	2%	5%	-22%
CO[C@@H]1COC(=O)C/C=C\[C@H](C)[C@H](OC)COC(=O)[C@H]2CCCN2C(=O)C/C=C\[C@H]1C	4%[11.4 µM]	-2%[11.4 µM]	nt	-1%[11.4 µM]	-3%[11.4 µM]	2%[11.5 µM]
O=c1ccc(-c2ccccc2)n[nH]1	-2%[11.4 µM]	1%[11.4 µM]	nt	-15%[11.4 µM]	4%[11.4 µM]	-12%[11.5 µM]
c1ccc(OCc2nc3ccccc3[nH]2)cc1	-4%	25µM*	nt	-1%	0%	0%
Cn1cccc1C(=O)N1CCC2(CCN(Cc3nccs3)CC2)CC1	-1%	-1%[11.4 µM]	nt	7%	3%	26%
CCOc1ccc(/C=c2\sc3nc(-c4ccco4)nn3c2=O)cc1OCC	-21%	1%	>57	-20%	?	?
C#CCCCO/N=C1/C[C@@H](O)[C@@H](O)[C@@H]2[C@@H]3C(=O)N(Cc4ccccc4)C(=O)[C@H]3CC[C@@H]12	2%[11.4 µM]	0%[11.4 µM]	nt	-4%[11.4 µM]	0%[11.4 µM]	0%[11.5 µM]
COc1ccc(-n2c(=O)c(-c3ccc(F)cc3)nc3cnc(OC)nc32)cc1	5%	1%[11.4 µM]	nt	-2%	-17%	-12%
C=CCOc1ccc(/C=C/C(C)=N\O)cc1	0%	16µM*	nt	-3%	1%	-4%
O=C(CSc1cccc2cccnc12)N1CCCC1	-1%	0%	>11	16µM*	25µM*	-13%
COc1cccc(Nc2cc(C)nc3nc(C)nn23)c1	7%	-8%	nt	2%	-1%	-15%
Cc1ccc(Cc2c(C)nc3c(C(=O)O)cnn3c2C)cc1	0%	-1%	>57	-10%	?	-8%
CC12CC[C@@H]3c4ccc(OP(=O)(O)O)cc4CCC3C1CCC2=O (some centres not stated)	-4%[11.4 µM]	3%[11.4 µM]	nt	6%[11.4 µM]	4%[11.4 µM]	-7%[11.5 µM]
Cc1cc(=O)[nH]c(/N=C(\N)Nc2ccc(Cl)cc2)n1	2%[11.4 µM]	1%[11.4 µM]	nt	5%[11.4 µM]	6%[11.4 µM]	-14%[11.5 µM]
c1ccc2c(NC3CCCC3)nnc(NC3CCCC3)c2c1	-7%	3%	nt	-5%	25µM*	-8%
CC(=O)n1cc(Nc2ccccc2C(=O)O)c2ccccc21	-7%	-1%	nt	20µM*	25µM*	0%
O=C(NCc1ccco1)c1ccc2nc3sc4c(c3c(=O)n2c1)CCCC4	32µM*	-21%	i	?	32µM*	24%
Cc1ccc(C(=O)OCc2cc3ccccc3[nH]c2=O)cc1	-6%	1%	>57	2%	3%	2%
COCCCn1c2nc3ccccc3nc2c2c(=O)n(Cc3ccc(Cl)cc3)cnc21	-1%	2%	>57	61%	3.2µM*	2%
CC(=O)Nc1ccc(S(=O)(=O)N2CCN(c3cc(C)nc4ccccc34)CC2)cc1	0%	2%	>57	-4%	-25%	20%
N#Cc1ccc(CN2CCCC3(CCN(S(=O)(=O)c4ccccc4)CC3)C2)cc1	-11%	1%[11.4 µM]	nt	-1%	0%	19%
CCCc1c(C)c2ccccc2[nH]c1=O	-3%	1%	>57	-6%	0%	-4%
Cc1cccc(NS(=O)(=O)c2cc(C(=O)OCC(=O)Nc3cc(C)on3)ccc2C)c1	-2%	-1%	>57	9%	3%	-19%
SMILES	ALOX15 inhib	FLuc inh	Bst PK mod	HADH2 inh	HSD17B inh	ERK AVP block
COc1ccccc1N1C(=O)c2ccccc2NC1c1ccncc1 (configuration not stated)	20µM*	-1%	>57	?	32µM*	-25%
CC(C)CCn1c(N)c(S(=O)(=O)c2cccs2)c2nc3ccccc3nc21	?	-6%	>57	240%	3.2µM*	-17%
COc1ccc(-c2coc3cc(O)ccc3c2=O)c(OC)c1O	1%	nt	nt	nt	32µM*	3%
N=C1C(c2nc(-c3ccc(Cl)cc3)cs2)=C(O)CN1CCCN1CCOCC1	-16%	-10%	4.5*	-1%	5%	3%
Cn1cccc1C(=O)N1CCC2(CC1)CN(Cc1ccc(C#N)cc1)C2	-2%	-3%[11.4 µM]	nt	-3%	3%	-8%
Cc1ccc(C)c(/C(=N\N=C(N)N)C2CC2)c1	23%[11.4 µM]	3%[11.4 µM]	nt	12%[11.4 µM]	2%[11.4 µM]	-16%[11.5 µM]
CN(C)C(=O)c1ccc(-c2cncnc2N2CCNCC2)cc1	-6%	1%[2.29 µM]	nt	7%	-1%	-2%
CCN1CCN(/C=N/c2nc3c(s2)CCCC3)CC1	14%	13µM*	?	-21%	-10%	-9%
COc1cc2c(OC)cccc2cc1C(=O)O	-7%	1%	>57	25µM*	25µM*	5%
Cc1cc2cc(CNC(=O)c3cccs3)ccc2n1C	16µM*	-3%	>57	-23%	-10%	13%
COc1ccc(-c2nn(C)c(=O)c3ccccc23)cc1CNC(=O)c1ccco1	-1%	1%	>57	-22%	32µM*	?
Nn1c(Nc2ccccc2)nc2ccccc21	7%	13µM*	nt	-4%	3%	-5%
COc1cccc2[nH]c3c(N4CCCCC4)ncnc3c12	-2%	?	nt	?	25µM*	20µM*
Cc1ccc(O)c(-c2cc3ccccc3[nH]2)c1	?	-26%	nt	3.2µM*	16µM*	-20%

Screening data: PubChem BioAssay, National Center for Advancing Translational Sciences (NCATS)
